PubChem BioAssay AID1159580 (chemical genetic matrix, 2015)
The whole screen tested about 5,500 compounds, of which about 2,000 (36%) were called active. Not shown: some 18% with an inconclusive outcome. Rule as the data show it: active = normalized growth mostly below about 0.91 (no sharp cut-off); inconclusive = no clear call, values can overlap the other calls; inactive = mostly above about 0.92. Some of the results follow.

Experiment: chemical genetic growth profiling, strain panel (AID 1159580);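 also: tested at 20 µM; growth read once vehicle control cultures reached saturation at 30 °C; 1 = growth at the plate median or of vehicle wells; lower values mean less growth of the strain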
Settings: S. cerevisiae deletion strains, growth OD

Measured: normalized growth

COc1ccc(/C=C/c2cc(O)cc(O[C@@H]3O[C@H](CO)[C@@H](O)[C@H](O)[C@H]3O)c2)cc1
inactive: locus YBR021W, strain FUR4, hits give low values 1.02 | locus YBR229C, strain ROT2, hits give low values 0.955 | locus YCL029C, strain bik1, hits give low values 0.984 | locus YDL035C, strain GPR1, hits give low values 0.972 | locus YDL074C, strain BRE1, hits give low values 1.02 | locus YDL101C, strain DUN1, hits give low values 1 | locus YDL134C, strain PPH21, hits give low values 1 | locus YDL185W, strain tfp1, hits give low values 0.974 | locus YDL192W, strain arf1, hits give low values 0.994 | locus YDR101C, strain arx1, hits give low values 1.01 | locus YDR150W, strain NUM1, hits give low values 0.997 | locus YDR162C, strain NBP2, hits give low values 0.977 | locus YDR318W, strain mcm21, hits give low values 0.986 | locus YDR388W, hits give low values 1 | locus YDR502C, strain sam2, hits give low values 0.998 | locus YEL061C, strain CIN8, hits give low values 0.994 | locus YER110C, hits give low values 0.987 | locus YER155C, strain BEM2, hits give low values 1.02 | locus YER167W, strain BCK2, hits give low values 0.978 | locus YGL078C, strain dbp3, hits give low values 0.987 | locus YGL086W, strain mad1, hits give low values 1.02 | locus YGL248W, strain PDE1, hits give low values 0.989 | locus YGR135W, strain pre9, hits give low values 0.994 | locus YGR252W, strain gcn5, hits give low values 0.964 | locus YHR030C, strain SLT2, hits give low values 1 | locus YHR079C, strain IRE1 (second series), hits give low values 0.995 | locus YHR094C, strain hxt1, hits give low values 0.989 | locus YHR129C, strain ARP1, hits give low values 0.994 | locus YHR200W, strain rpn10, hits give low values 0.983 | locus YIL066C, strain RNR3, hits give low values 0.968 | locus YIL073C, strain SPO22, hits give low values 1.01 | locus YIL125W, strain kgd1, hits give low values 0.985 | locus YIR030C, strain dcg1, hits give low values 0.997 | locus YJL095W, strain BCK1, hits give low values 1.04 | locus YJL134W, strain LCB3, hits give low values 0.994 | locus YJL168C, strain set2, hits give low values 0.998 | locus YJL187C, strain SWE1 (second series), hits give low values 1.01 | locus YJR043C, strain POL32, hits give low values 0.993 | locus YKL009W, strain mrt4, hits give low values 1 | locus YKL068W, hits give low values 0.979 | locus YKL085W, strain MDH1 (second series), hits give low values 0.982 | locus YKL085W, strain MDH1, hits give low values 0.982 | locus YKL190W, strain CNB1, hits give low values 1.01 | locus YKR001C, strain vps1, hits give low values 1.01 | locus YLR039C, strain RIC1, hits give low values 0.99 | locus YLR058C, strain SHM2, hits give low values 0.986 | locus YLR102C, strain apc9, hits give low values 0.987 | locus YLR262C, strain YPT6, hits give low values 0.961 | locus YLR268W, strain sec22, hits give low values 1.03 | locus YLR330W, strain CHS5, hits give low values 0.996 | locus YLR342W, strain FKS1 (second series), hits give low values 0.995 | locus YLR371W, strain rom2, hits give low values 0.978 | locus YLR418C, strain cdc73, hits give low values 0.984 | locus YML016C, strain PPZ1, hits give low values 0.992 | locus YML032C, strain rad52, hits give low values 0.97 | locus YML124C, strain tub3, hits give low values 0.987 | locus YMR078C, strain ctf18, hits give low values 0.994 | locus YMR223W, strain ubp8, hits give low values 0.985 | locus YMR307W, strain GAS1, hits give low values 0.965 | locus YNL067W, strain RPL9B, hits give low values 1.03 | locus YNL128W, strain TEP1, hits give low values 1 | locus YNL233W, strain BNI4, hits give low values 1.04 | locus YNL250W, strain rad50, hits give low values 0.965 | locus YNL271C, strain bni1, hits give low values 1 | locus YNL298W, strain CLA4, hits give low values 1.01 | locus YNL307C, strain MCK1, hits give low values 0.995 | locus YNL322C, strain KRE1, hits give low values 0.984 | locus YNR052C, strain pop2, hits give low values 1 | locus YOL006C, strain TOP1, hits give low values 1.05 | locus YOL012C, strain htz1 1.36 | locus YOL147C, strain pex11, hits give low values 0.988 | locus YOR061W, strain CKA2, hits give low values 0.971 | locus YOR069W, strain VPS5, hits give low values 0.993 | locus YOR136W, strain idh2, hits give low values 0.992 | locus YOR144C, strain elg1, hits give low values 0.985 | locus YOR184W, strain ser1, hits give low values 0.979 | locus YOR316C, strain cot1, hits give low values 0.999 | locus YPL055C, strain LGE1, hits give low values 1.01 | locus YPR119W, strain clb2, hits give low values 0.998 | locus YPR141C, strain kar3, hits give low values 0.982 | locus YPR163C, strain tif3, hits give low values 0.991 | locus YPR167C, strain met16, hits give low values 0.992 | strain wtn01, hits give low values 1.01
